The target in test [1] is Glucocorticoid receptor (Homo sapiens) (UniProt P04150). Put plainly: ATG_GR_TRANS: Attagene TRANS-FACTORIAL HepG2 Assay for human Glucocorticoid Receptor (GR) (AID 2282978; active = hit-call score of the fitted dose curve at least 0.9, where 1 is the maximum;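 also: activators score as hits since higher reporter transcript over DMSO is fitted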). The note with it: HepG2 Attagene TRANS GR reporter, mRNA transcription. An outline of the steps: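 Exogenous NR-GAL4 fusion activity was assessed through induced GAL4-UAS reporter transcripts in transfected human HepG2 cells, quantified after 24 h by RT-PCR and fluorescent capillary electrophoresis with DMSO as baseline.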

Test [2] concerns the target Bile acid receptor (Homo sapiens) (UniProt Q96RI1). The experiment in a line: ATG_FXR_TRANS: Attagene TRANS-FACTORIAL HepG2 Assay for Farnesoid X Receptor (FXR) (AID 2282979; active = hit-call score of the fitted dose curve at least 0.9, where 1 is the maximum;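 also: hits raise reporter mRNA above DMSO so AC50 marks FXR activation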). To be noted: HepG2 Attagene TRANS FXR-GAL4 reporter transcription. An outline of the steps: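 Reporter transcripts from transfected HepG2 cells were measured 24 h after dosing, using RT-PCR with capillary electrophoresis of 6-FAM-labelled fragments. The read-out reflects activity of exogenous FXR-Gal4 chimera on GAL4-UAS units, with induction relative to DMSO.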

The target in test [3] is Nuclear receptor subfamily 4 group A member 2 (Homo sapiens) (UniProt P43354). The experiment in a line: ATG_NURR1_TRANS: Attagene TRANS-FACTORIAL HepG2 Assay for human Nuclear Receptor Related Protein 1 (NURR1) (AID 2282985; active = hit-call score of the fitted dose curve at least 0.9, where 1 is the maximum). To be noted: HepG2 Attagene TRANS reporter, mRNA readout. The method in brief: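 HepG2 / transient MRTU transfection / 24 h compound exposure / RT-PCR + CE fluorescence of reporter mRNA / gain-of-signal vs DMSO.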

Test [4] concerns the target Transcriptional activator Myb (Homo sapiens) (UniProt P10242). The experiment in a line: ATG_Myb_CIS: Attagene CIS-FACTORIAL HepG2 Assay for human Myeloblastosis (Myb) Proto-Oncogene Transcription Factor (AID 2282986). The note with it: HepG2 Attagene CIS-FACTORIAL Myb reporter transcription; actives raise or lower the signal. The method in brief:
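In this HepG2 transient-transfection format, cis-regulated reporter mRNA is quantified 24 h post-dosing by RT-PCR with capillary electrophoresis, fitted bidirectionally to DMSO baseline.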

In test [5] the target is Nuclear respiratory factor 1 (Homo sapiens) (UniProt Q16656). Put plainly: ATG_NRF1_CIS: Attagene CIS-FACTORIAL HepG2 Assay for human Nuclear Respiratory Factor 1 (NRF1) Orphan Gene (AID 2282987). To be noted: HepG2 NRF1 cis-element reporter, Attagene multiplex; actives raise or lower the signal. The method in brief: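 Using DMSO as baseline, gain- or loss-of-signal was fitted for reporter mRNA levels in HepG2 cells transiently transfected with cis-regulated reporter units. Samples were taken 24 h after dosing and read by RT-PCR with capillary electrophoresis.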

The nature of test [6]: ATG_NFI_CIS: Attagene CIS-FACTORIAL HepG2 Assay for human Nuclear Factor I (NFI) (AID 2282989). To be noted: HepG2 cis-regulatory reporter, NFI response element transcription; actives raise or lower the signal. The method in brief:
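Transient MRTU transfection of HepG2 → 24 h chemical dosing → total RNA, oligo(dT) RT → PCR, 6-FAM primer extension, HpaI cut → capillary electrophoresis. Endpoint fitted bidirectionally relative to DMSO.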

The target of test [7] is Myc proto-oncogene protein (Homo sapiens) (UniProt P01106). The experiment in a line: ATG_Myc_CIS: Attagene CIS-FACTORIAL HepG2 Assay for human Myelocytomatosis (Myc) Proto-Oncogene Transcription Factor (AID 2282990). To be noted: HepG2, Attagene cis-reporter transcription factor activity; actives raise or lower the signal. The method in brief: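 Read-out: fluorescent reporter mRNA fragments resolved by capillary electrophoresis after RT-PCR. Human HepG2 liver cells carried transfected cis-element reporter units and were dosed for 24 h. Gain or loss of signal fitted relative to DMSO baseline.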

Test [8] is described as follows: ATG_NF_kB_CIS: Attagene CIS-FACTORIAL HepG2 Assay for human Nuclear Factor Kappa B (NF-kB) (AID 2282991). To be noted: HepG2 Attagene cis-factorial NF-kB reporter mRNA; actives raise or lower the signal. An outline of the steps:
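Endpoint from a 52-component multiplexed HepG2 reporter panel: cis-regulated transcription units transiently transfected, 24 h dosing, reporter mRNA quantified by RT-PCR and capillary electrophoresis, scored as increase or decrease against DMSO.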

A short description of test [9]: ATG_NRF2_ARE_CIS: Attagene CIS-FACTORIAL HepG2 Assay for human Nuclear Factor Erythroid 2 Related Factor 2 (NFR2) response to Antioxidant Response Elements (ARE) (AID 2282992).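 As to AC50: reporter mRNA level measured by RT-PCR and capillary electrophoresis fluorescence.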 To be noted: HepG2 Attagene ARE/NRF2 reporter, transcription factor activity; actives raise or lower the signal. An outline of the steps: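 HepG2 cells transiently transfected with multiplexed cis-regulated reporter transcription units measure endogenous transcription factor activity. Reporter mRNA at 24 h is quantified by RT-PCR, fluorescent labelling and capillary electrophoresis, with bidirectional fitting relative to DMSO.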

The nature of test [10]: ATG_Oct_MLP_CIS: Attagene CIS-FACTORIAL HepG2 Assay for human Octamer-Binding Transcription Factor (Oct) (AID 2282993). The note with it: HepG2 Attagene cis-factorial Oct reporter, mRNA; actives raise or lower the signal. The method in brief: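 Transient MRTU transfection of HepG2 → 24 h compound treatment → RNA isolation, reverse transcription, PCR → 6-FAM primer extension, HpaI digest → capillary electrophoresis. Activity fitted both directions against DMSO.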

Test [11] can be described thus: BSK_3C_uPAR: BioMAP Diversity Plus: 3C Assay for Urokinase-type plasminogen activator receptor (uPAR) Biomarker Activity (AID 2282998). To be noted: BioMAP 3C HUVEC, uPAR biomarker ELISA; actives raise or lower the signal. The method in brief:
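ELISA readout of uPAR on human vascular endothelium (umbilical vein primary cells), taken 24 h after chemical dosing. Increases and decreases are both fitted relative to DMSO vehicle.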
(An ELISA detects its analyte on a solid surface through an enzyme-linked reagent.)

Test [12] in a line: BSK_3C_VCAM1: BioMAP Diversity Plus: 3C Assay for Vascular cell adhesion molecule 1 (VCAM1) Biomarker Activity (AID 2282999). The note with it: BioMAP 3C HUVEC, VCAM1 ELISA, cytokine-stimulated; actives raise or lower the signal. The method in brief: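 Human umbilical vein endothelial cells (3C system), biomarker read by ELISA 24 h after dosing; bidirectional fit against DMSO baseline. Cytotoxicity tracked by SRB total-protein staining in parallel cultures at biomarker time.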

Test [13] is described as follows: BSK_4H_Eotaxin3: BioMAP Diversity Plus: 4H Assay for Eotaxin 3 Biomarker Activity (AID 2283000).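 As to outcome: CCL26 protein level quantified by ELISA in parallel with SRB cytotoxicity check.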 To be noted: primary human endothelial cells (HUVEC); actives raise or lower the signal. An outline of the steps: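 Human umbilical vein endothelial cells (BSK_4H system) dosed with test chemical; Eotaxin-3 (CCL26) measured by ELISA 24 h after dosing. Bidirectional curve fitting relative to DMSO negative control as baseline.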

The target of test [14] is human Peroxisome Proliferator-activated Receptor alpha (PPARa), PPARA (gene 5465) (UniProt Q07869). Put plainly: ATG_PPARa_TRANS: Attagene TRANS-FACTORIAL HepG2 Assay for human Peroxisome Proliferator-activated Receptor alpha (PPARa) (AID 2283001; active = hit-call score of the fitted dose curve at least 0.9, where 1 is the maximum). An outline of the steps:
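Measures transcriptional activity of an exogenous chimeric PPARa-Gal4 protein in transiently transfected HepG2 cells after 24 h dosing. Reporter mRNA quantified via RT-PCR and capillary electrophoresis; DMSO served as negative control.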

Test [15] has as its target Oxysterols receptor LXR-alpha (Homo sapiens) (UniProt Q13133). The experiment in a line: ATG_LXRa_TRANS: Attagene TRANS-FACTORIAL HepG2 Assay for human Liver X Receptor alpha (LXRa) (AID 2282980; active = hit-call score of the fitted dose curve at least 0.9, where 1 is the maximum). The note with it: HepG2 Attagene TRANS reporter, LXRa transactivation. An outline of the steps:
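Chemical-induced reporter mRNA measured by RT-PCR with fluorescent labelling and capillary electrophoresis after 24 h dosing of transiently transfected HepG2 cells expressing exogenous NR-Gal4 chimeras; increases scored against DMSO baseline.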

In test [16] the target is Oxysterols receptor LXR-beta (Homo sapiens) (UniProt P55055). The experiment in a line: ATG_LXRb_TRANS: Attagene TRANS-FACTORIAL HepG2 Assay for human Liver X Receptor beta (LXRb) (AID 2282981; active = hit-call score of the fitted dose curve at least 0.9, where 1 is the maximum). The note with it: HepG2 Attagene TRANS GAL4-LXRb reporter, mRNA. The method in brief: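 Gain-of-signal mRNA reporter endpoint, DMSO as negative control. Transiently transfected HepG2 cells carrying the NR-Gal4 chimera and GAL4-UAS reporter units were treated 24 h; transcripts quantified by RT-PCR and capillary electrophoresis fluorescence.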

Test [17] can be described thus: ATG_M_06_TRANS: Attagene TRANS-FACTORIAL HepG2 Assay for M06 Transcription Factor (Internal Marker) (AID 2282983; active = hit-call score of the fitted dose curve at least 0.9, where 1 is the maximum). The note with it: HepG2 Attagene TRANS M06 internal marker reporter. The method in brief: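 Cells: HepG2, transient multi-reporter transfection. Exposure: 24 h. Detection: RT-PCR, 6-FAM labelling, HpaI digestion (2 h, 37 °C), capillary electrophoresis. Baseline: DMSO.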

Test [18] is described as follows: ATG_M_32_TRANS: Attagene TRANS-FACTORIAL HepG2 Assay for M32 Transcription Factor (Internal Marker) (AID 2282984; active = hit-call score of the fitted dose curve at least 0.9, where 1 is the maximum;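 also: transcript level of a background control reporter unit measured by RT-PCR and capillary electrophoresis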). The note with it: HepG2 Attagene TRANS M32 internal marker reporter. The method in brief: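 Capillary electrophoresis of 6-FAM-labelled reporter fragments gives the signal; data fitted for gain over DMSO negative control. Source: HepG2 cells bearing transient multiple reporter transcription units, 24 h exposure.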

Test [19] concerns the target Cellular tumor antigen p53 (Homo sapiens) (UniProt P04637). The experiment in a line: ATG_p53_CIS: Attagene CIS-FACTORIAL HepG2 Assay for human p53 Transcription Factor (AID 2282994). The note with it: HepG2 p53 cis-element reporter, Attagene mRNA; actives raise or lower the signal. The method in brief: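 HepG2 cells transiently transfected with multiplexed cis-regulated reporter transcription units read endogenous TF activity. After 24 h compound exposure, reporter mRNA was quantified by RT-PCR, fluorescent labelling, HpaI digestion and capillary electrophoresis; bidirectional fits versus DMSO baseline.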

A short description of test [20]: BSK_3C_TissueFactor: BioMAP Diversity Plus: 3C Assay for Tissue Factor Biomarker Activity (AID 2282997). The note with it: BioMAP 3C HUVEC, tissue factor biomarker readout; actives raise or lower the signal. The method in brief: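 Dosing of human umbilical vein endothelial cells preceded a 24 h incubation. Tissue Factor was then read by ELISA, with increases and decreases both scored relative to DMSO controls.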

Inconclusive results are not listed. Activity calls are given as the source filed them. The calls were made as follows, unless noted: active = hit-call score of the fitted dose curve at least 0.9, where 1 is the maximum; inactive = score below 0.9.

Sequence of Cellular tumor antigen p53 (Homo sapiens) (P04637 whole entry, looked up): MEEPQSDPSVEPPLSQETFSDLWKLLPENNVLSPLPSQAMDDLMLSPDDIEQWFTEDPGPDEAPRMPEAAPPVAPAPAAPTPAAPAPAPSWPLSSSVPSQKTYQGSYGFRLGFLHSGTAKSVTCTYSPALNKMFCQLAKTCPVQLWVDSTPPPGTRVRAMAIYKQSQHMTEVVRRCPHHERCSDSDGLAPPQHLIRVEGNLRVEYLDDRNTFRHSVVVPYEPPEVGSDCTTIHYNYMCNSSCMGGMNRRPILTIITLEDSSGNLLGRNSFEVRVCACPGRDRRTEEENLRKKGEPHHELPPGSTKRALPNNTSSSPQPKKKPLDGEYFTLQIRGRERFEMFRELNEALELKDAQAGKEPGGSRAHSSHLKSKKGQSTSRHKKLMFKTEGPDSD
Sequence of Transcriptional activator Myb (Homo sapiens) (P10242 whole entry, looked up): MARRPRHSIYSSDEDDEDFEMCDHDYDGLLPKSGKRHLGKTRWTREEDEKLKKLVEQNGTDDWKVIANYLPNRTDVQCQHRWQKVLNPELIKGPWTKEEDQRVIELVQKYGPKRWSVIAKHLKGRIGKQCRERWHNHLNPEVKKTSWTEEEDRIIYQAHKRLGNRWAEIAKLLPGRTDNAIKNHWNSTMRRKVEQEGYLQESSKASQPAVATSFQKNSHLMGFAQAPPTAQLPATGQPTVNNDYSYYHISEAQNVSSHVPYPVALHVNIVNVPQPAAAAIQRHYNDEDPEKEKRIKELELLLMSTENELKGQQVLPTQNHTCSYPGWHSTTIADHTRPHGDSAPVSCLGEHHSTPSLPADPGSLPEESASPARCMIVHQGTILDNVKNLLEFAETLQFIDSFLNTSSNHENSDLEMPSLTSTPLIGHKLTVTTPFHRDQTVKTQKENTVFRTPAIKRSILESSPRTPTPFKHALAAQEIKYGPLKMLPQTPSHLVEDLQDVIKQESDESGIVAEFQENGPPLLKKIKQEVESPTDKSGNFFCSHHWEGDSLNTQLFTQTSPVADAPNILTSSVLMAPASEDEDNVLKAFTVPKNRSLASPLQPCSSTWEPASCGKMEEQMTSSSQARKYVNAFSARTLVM
Sequence of Oxysterols receptor LXR-beta (Homo sapiens) (P55055 whole entry, looked up, the tested form may be a part): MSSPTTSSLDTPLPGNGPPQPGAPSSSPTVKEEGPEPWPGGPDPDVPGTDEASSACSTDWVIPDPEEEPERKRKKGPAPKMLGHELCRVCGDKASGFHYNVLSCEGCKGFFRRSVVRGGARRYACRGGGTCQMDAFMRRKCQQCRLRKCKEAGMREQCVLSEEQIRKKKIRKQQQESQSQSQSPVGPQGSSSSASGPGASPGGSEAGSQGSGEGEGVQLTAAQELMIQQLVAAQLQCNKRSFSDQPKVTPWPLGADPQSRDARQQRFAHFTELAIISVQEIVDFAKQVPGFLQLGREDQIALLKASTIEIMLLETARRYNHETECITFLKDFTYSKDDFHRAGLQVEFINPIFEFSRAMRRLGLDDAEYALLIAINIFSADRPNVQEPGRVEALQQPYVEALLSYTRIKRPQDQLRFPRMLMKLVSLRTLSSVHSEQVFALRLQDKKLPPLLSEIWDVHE
Sequence of human Peroxisome Proliferator-activated Receptor alpha (PPARa), PPARA (gene 5465) (Q07869 whole entry, looked up, the tested form may be a part): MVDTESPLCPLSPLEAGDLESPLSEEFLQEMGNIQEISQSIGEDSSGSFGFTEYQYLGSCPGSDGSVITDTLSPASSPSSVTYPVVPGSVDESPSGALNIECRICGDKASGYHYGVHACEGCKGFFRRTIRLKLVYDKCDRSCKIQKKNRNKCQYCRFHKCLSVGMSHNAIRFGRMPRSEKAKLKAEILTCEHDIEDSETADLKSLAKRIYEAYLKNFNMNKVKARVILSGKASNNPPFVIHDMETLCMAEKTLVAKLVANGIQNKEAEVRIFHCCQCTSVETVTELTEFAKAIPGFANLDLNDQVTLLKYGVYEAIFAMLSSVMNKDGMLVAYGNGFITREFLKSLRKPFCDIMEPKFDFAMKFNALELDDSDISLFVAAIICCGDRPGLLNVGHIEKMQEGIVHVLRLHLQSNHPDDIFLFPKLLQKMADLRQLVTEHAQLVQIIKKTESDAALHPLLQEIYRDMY
Sequence of Oxysterols receptor LXR-alpha (Homo sapiens) (Q13133 whole entry, looked up, the tested form may be a part): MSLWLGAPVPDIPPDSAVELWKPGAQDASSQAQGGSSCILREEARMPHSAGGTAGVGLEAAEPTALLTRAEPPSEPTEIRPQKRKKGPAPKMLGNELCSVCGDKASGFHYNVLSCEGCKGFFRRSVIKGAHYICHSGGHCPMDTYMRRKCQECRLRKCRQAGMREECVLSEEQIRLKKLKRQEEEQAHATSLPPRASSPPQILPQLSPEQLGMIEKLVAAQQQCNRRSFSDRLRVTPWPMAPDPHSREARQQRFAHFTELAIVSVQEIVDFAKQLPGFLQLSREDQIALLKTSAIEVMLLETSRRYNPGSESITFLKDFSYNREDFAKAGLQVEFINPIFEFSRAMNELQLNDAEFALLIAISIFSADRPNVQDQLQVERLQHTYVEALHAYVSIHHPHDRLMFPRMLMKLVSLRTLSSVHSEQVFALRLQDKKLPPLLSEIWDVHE
Sequence of Glucocorticoid receptor (Homo sapiens) (P04150 whole entry, looked up, the tested form may be a part): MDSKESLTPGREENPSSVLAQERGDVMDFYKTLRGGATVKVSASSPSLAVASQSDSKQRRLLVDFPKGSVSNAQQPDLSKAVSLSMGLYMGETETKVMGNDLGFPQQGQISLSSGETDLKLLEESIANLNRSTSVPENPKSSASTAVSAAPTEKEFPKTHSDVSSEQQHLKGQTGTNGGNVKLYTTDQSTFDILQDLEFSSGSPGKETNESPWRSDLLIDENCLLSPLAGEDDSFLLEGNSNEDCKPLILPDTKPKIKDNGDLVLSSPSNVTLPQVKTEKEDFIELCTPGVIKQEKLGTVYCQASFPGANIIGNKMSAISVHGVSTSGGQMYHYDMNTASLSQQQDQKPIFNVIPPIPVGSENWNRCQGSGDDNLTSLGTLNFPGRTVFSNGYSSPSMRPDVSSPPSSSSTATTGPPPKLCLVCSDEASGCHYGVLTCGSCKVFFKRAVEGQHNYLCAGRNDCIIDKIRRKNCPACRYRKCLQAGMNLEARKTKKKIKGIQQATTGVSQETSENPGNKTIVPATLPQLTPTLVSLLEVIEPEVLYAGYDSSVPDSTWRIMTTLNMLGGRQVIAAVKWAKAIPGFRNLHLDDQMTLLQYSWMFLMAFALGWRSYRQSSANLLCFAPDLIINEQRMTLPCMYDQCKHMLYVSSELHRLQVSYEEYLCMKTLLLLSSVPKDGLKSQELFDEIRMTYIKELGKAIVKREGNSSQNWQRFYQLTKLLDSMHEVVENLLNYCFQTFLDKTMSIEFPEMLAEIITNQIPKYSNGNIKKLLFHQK
Sequence of Nuclear respiratory factor 1 (Homo sapiens) (Q16656 whole entry, looked up): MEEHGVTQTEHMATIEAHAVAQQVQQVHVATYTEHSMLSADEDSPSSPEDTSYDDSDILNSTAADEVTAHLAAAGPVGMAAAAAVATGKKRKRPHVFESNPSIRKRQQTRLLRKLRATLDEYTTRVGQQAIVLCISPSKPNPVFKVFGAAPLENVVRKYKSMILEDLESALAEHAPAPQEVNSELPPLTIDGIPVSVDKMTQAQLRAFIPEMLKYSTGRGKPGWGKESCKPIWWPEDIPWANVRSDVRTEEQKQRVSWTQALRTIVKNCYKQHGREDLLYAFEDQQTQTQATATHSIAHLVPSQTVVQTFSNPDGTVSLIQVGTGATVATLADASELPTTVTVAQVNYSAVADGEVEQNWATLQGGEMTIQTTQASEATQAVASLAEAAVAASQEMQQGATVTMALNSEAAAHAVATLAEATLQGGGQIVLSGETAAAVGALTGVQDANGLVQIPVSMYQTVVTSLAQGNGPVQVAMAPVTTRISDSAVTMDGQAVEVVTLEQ
Sequence of Nuclear receptor subfamily 4 group A member 2 (Homo sapiens) (P43354 whole entry, looked up): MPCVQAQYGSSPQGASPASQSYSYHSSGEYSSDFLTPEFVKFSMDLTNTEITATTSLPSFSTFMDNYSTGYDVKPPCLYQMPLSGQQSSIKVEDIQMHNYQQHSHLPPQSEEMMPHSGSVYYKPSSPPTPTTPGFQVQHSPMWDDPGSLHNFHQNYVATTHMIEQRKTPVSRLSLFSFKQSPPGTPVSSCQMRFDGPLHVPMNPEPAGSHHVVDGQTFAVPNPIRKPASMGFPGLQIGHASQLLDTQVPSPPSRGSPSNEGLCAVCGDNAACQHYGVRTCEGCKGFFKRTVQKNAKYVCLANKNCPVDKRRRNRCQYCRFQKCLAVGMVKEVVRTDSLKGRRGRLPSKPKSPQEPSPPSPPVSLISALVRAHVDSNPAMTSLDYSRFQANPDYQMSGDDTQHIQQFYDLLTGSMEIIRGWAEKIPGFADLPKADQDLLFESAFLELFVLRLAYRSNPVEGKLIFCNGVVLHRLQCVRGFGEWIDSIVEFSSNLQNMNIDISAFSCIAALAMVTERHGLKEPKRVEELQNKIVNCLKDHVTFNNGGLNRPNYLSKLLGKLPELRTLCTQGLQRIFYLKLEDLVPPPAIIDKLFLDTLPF
Sequence of Myc proto-oncogene protein (Homo sapiens) (P01106 whole entry, looked up, the tested form may be a part): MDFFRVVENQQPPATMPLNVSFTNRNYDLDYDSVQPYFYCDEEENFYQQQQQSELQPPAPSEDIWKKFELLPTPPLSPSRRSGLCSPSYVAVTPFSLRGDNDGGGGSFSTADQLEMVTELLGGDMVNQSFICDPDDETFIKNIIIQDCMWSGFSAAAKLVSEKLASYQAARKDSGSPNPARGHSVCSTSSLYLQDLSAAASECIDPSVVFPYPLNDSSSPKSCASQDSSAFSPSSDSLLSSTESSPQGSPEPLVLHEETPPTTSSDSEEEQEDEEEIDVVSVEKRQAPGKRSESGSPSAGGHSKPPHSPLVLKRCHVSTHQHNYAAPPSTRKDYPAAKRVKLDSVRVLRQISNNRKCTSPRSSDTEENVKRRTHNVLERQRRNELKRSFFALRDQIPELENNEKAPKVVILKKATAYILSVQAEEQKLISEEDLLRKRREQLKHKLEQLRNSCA

In general, AC50 refers to the concentration giving half of the maximal activity seen. For `CCOC(=O)[C@]1(c2ccccc2)Oc2ccccc2[C@@H]1N`, the outcome in [1], in test [2], in test [3], in test [4], in test [12] and in test [14] was inactive. Further, the AC50 in test [5] is 58.2 µM (active); in test [6] it was 46.4 µM (active); in [7], 24.5 µM (active); in test [8] it was 33 µM (active); in [9] it was 34.7 µM (active); in [10] it was 28.8 µM (active). Besides, the AC50 in test [11] is 20 µM (active); in test [13] it was 29.6 µM (active).
Take `N#CC(Br)Br`: the result in test [1], in test [2], in [15], in test [16], in [17] and in test [18] was inactive. Also, the molecule was classed as inactive in test [4], in test [5], in test [6], in [7], in test [8] and in test [10]. Also, the outcome in test [11], in test [12] and in test [13] was inactive. Also, in test [9], the concentration at half-maximal activity (AC50) is 74.8 µM (active).
For the molecule `CO[C@@H]1[C@H](OC(=O)NC(=O)CCl)CC[C@]2(CO2)[C@H]1[C@@]1(C)O[C@@H]1CC=C(C)C`, the result in test [1], in test [15], in test [16], in test [17], in [18] and in test [4] was inactive. The outcome in test [5], in test [6], in test [7], in test [8], in [19] and in [11] was inactive. The result in [14] was inactive. Also, the AC50 is 4.98 µM (active) in test [9], 40.5 µM (active) in test [10], 6.87 µM (active) in test [12] and 4.41 µM (active) in [13].
Take `COP(=S)(OC)SCN1C(=O)c2ccccc2C1=O`: the call in [1], in [2], in test [3], in test [4], in test [5] and in [6] was inactive. In addition, the call in test [7], in test [8], in test [9], in [10], in test [19] and in [12] was inactive. In addition, the outcome in test [13] and in [14] was inactive.
`C=CCc1ccc2c(c1)OCO2`: the molecule was called inactive in test [1], in test [15], in test [17], in [18], in test [3] and in test [4]. The molecule was called inactive in [5], in [6], in test [7], in [8], in [9] and in test [10]. Moreover, the molecule was called inactive in [19], in test [11], in test [12], in test [13] and in test [14].
Regarding `CCCSC(=O)N(CCC)CCC`, the result in test [1], in [16], in [17], in test [3], in [4] and in test [5] was inactive. The molecule was called inactive in test [6], in test [7], in test [8], in [9], in test [10] and in test [19]. The result in test [11], in test [12] and in test [13] was inactive.
`Nc1ccc(Cc2ccc(N)cc2)cc1`: the molecule was classed as inactive in test [1], in [2], in test [15], in test [17], in test [18] and in test [4]. The molecule was classed as inactive in test [5], in test [6], in test [7], in test [8], in test [9] and in test [10]. Besides, the outcome in test [19], in test [20], in test [12], in [13] and in [14] was inactive.

The values above are taken from PubChem BioAssay (EPA / NIEHS).
